Our source for the AC50 and outcome values is PubChem BioAssay (EPA / NIEHS).

Usually AC50 stands for the midpoint of the concentration-response curve, whichever way the signal moves.

Settings in all cases: mRNA level, 48 h; actives raise or lower the signal
Read-out in assay [1]: Early growth response protein 1 (EGR1) transcription factor, EGR1 (gene 1958)
In words: LTEA_HepaRG_EGR1: Life Technologies and Expression Analysis (LTEA) Assay for Early growth response protein 1 (EGR1) transcription factor using HepaRG (AID 2283490). The essentials: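 Differentiated HepaRG cells in serum-free induction medium exposed 48 hours, duplicate, to 8 half-log concentrations up to 100 uM in 0.5% DMSO. EGR1 mRNA measured by TaqMan qRT-PCR, normalized to ACTB, GAPDH, POLR2A; bidirectional fit versus DMSO.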

Read-out in assay [2]: Ezrin (EZR), EZR (gene 7430)
Kind of assay: LTEA_HepaRG_EZR: Life Technologies and Expression Analysis (LTEA) Assay for Ezrin (EZR) using HepaRG (AID 2283491). The essentials:
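EZR transcript levels came from Fluidigm qRT-PCR and were normalized to three housekeeping genes after 48 h chemical exposure of HepaRG cells. Dosing used an 8-point half-log series with a 100 uM top concentration in 0.5% DMSO, tested in duplicate; both directions were fitted versus vehicle.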

Read-out in assay [3]: Glutathione S-Transferase (GSTA2), GSTA2 (gene 2939)
In words: LTEA_HepaRG_GSTA2: Life Technologies and Expression Analysis (LTEA) Assay for Glutathione S-Transferase (GSTA2) using HepaRG (AID 2283497). The essentials: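 Differentiated human HepaRG cells were exposed in duplicate for 48 h in serum-free induction medium, 8 points from 100 uM top in half-log steps, 0.5% DMSO. GSTA2 mRNA was measured by TaqMan qRT-PCR, normalized to ACTB, GAPDH and POLR2A; bidirectional fit versus DMSO.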

Read-out in assay [4]: Glutamate-cysteine ligase catalytic (GCLC), GCLC (gene 2729)
In words: LTEA_HepaRG_GCLC: Life Technologies and Expression Analysis (LTEA) Assay for Glutamate-cysteine ligase catalytic (GCLC) using HepaRG (AID 2283498). The essentials: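 Differentiated HepaRG cells exposed 48 h in serum-free induction medium, eight-point half-log series topping at 100 uM in 0.5% DMSO, duplicates. GCLC mRNA by qRT-PCR normalized to ACTB, GAPDH and POLR2A, fitted bidirectionally versus DMSO.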

Read-out in assay [5]: growth arrest and DNA damage 45 (GADD45G), GADD45G (gene 10912)
Kind of assay: LTEA_HepaRG_GADD45G: Life Technologies and Expression Analysis (LTEA) Assay for growth arrest and DNA damage 45 (GADD45G) using HepaRG (AID 2283499). In short, it runs like this: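 HepaRG, 48 h exposure, top 100 uM, half-log 8-point series, 0.5% DMSO vehicle, duplicates. Readout: GADD45G transcript by qRT-PCR (Fluidigm array), housekeeping-normalised (ACTB/GAPDH/POLR2A). Bidirectional curve fit vs DMSO baseline.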

Read-out in assay [6]: Glutamate-cysteine ligase regulatory (GCLM), GCLM (gene 2730)
Kind of assay: LTEA_HepaRG_GCLM: Life Technologies and Expression Analysis (LTEA) Assay for Glutamate-cysteine ligase regulatory (GCLM) using HepaRG (AID 2283500). The essentials: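 Human liver HepaRG cultures receive test chemicals for 48 hours at up to 100 uM in 0.5% DMSO. GCLM expression is measured by qRT-PCR and analysed for increases or decreases against vehicle.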

Read-out in assay [7]: Heat shock 70 kDa protein 1 (HSPA1A), gene 3303
Kind of assay: LTEA_HepaRG_HSPA1A: Life Technologies and Expression Analysis (LTEA) Assay for Heat shock 70 kDa protein 1 (HSPA1A) using HepaRG (AID 2283502). In short, it runs like this: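 HSPA1A induction in human HepaRG liver cells is measured after 48 h of chemical treatment (100 uM maximum, 0.5% DMSO vehicle). Expression comes from qRT-PCR normalized to endogenous controls.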

Read-out in assay [8]: 3-Hydroxy-3-Methylglutaryl-CoA Synthase 2 (HMGCS2), HMGCS2 (gene 3158)
Kind of assay: LTEA_HepaRG_HMGCS2: Life Technologies and Expression Analysis (LTEA) Assay for 3-Hydroxy-3-Methylglutaryl-CoA Synthase 2 (HMGCS2) using HepaRG (AID 2283504). In short, it runs like this:
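qRT-PCR read-out of HMGCS2 transcript, normalised to three housekeeping genes, in HepaRG cells after 48 h chemical exposure. Eight-point curves from 100 uM, half-log dilutions, 0.5% DMSO vehicle; gain or loss fitted relative to DMSO baseline.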

Read-out in the next assay: HGF (gene 3082)
Kind of assay: LTEA_HepaRG_HGF: Life Technologies and Expression Analysis (LTEA) Assay for Hepatocyte Growth Facto (HGF) using HepaRG (AID 2283505). In short, it runs like this:
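HepaRG, 48 h dosing, 8-pt half-log series from 100 uM in 0.5% DMSO, duplicates. Readout: TaqMan qRT-PCR of HGF mRNA, housekeeping-normalized; bidirectional curve fit vs DMSO baseline.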

Read-out in assay [9]: Intercellular Adhesion Molecule 1 (ICAM1), ICAM1 (gene 3383)
In words: LTEA_HepaRG_ICAM1: Life Technologies and Expression Analysis (LTEA) Assay for Intercellular Adhesion Molecule 1 (ICAM1) using HepaRG (AID 2283507). The essentials: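 HepaRG, 48 h exposure, 8-pt half-log series from 100 uM, 0.5% DMSO vehicle, duplicates. Readout: TaqMan qRT-PCR mRNA, housekeeping-normalized (ACTB/GAPDH/POLR2A). Bidirectional curve fit vs DMSO baseline.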

Read-out in assay [10]: Insulin-like growth factor-binding protein 1 (IGFBP1), IGFBP1 (gene 3484)
In words: LTEA_HepaRG_IGFBP1: Life Technologies and Expression Analysis (LTEA) Assay for Insulin-like growth factor-binding protein 1 (IGFBP1) using HepaRG (AID 2283508). In short, it runs like this: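 qRT-PCR mRNA read-out (TaqMan, Fluidigm array), normalised to three housekeeping genes; HepaRG cells, 48 h exposure, 8-pt half-log series from 100 uM, 0.5% DMSO vehicle; bidirectional curve fit vs DMSO baseline.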

Read-out in assay [11]: Interleukin 6 (IL6), IL6 (gene 3569)
In words: LTEA_HepaRG_IL6: Life Technologies and Expression Analysis (LTEA) Assay for Interleukin 6 (IL6) using HepaRG (AID 2283509). The essentials: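 HepaRG cells exposed in duplicate for 48 h to eight half-log concentrations, top 100 uM, in 0.5% DMSO serum-free induction medium. mRNA measured by qRT-PCR, normalized to ACTB, GAPDH and POLR2A. Bidirectional fit versus DMSO.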

Read-out in assay [12]: Cytochrome P450 3A7 (Homo sapiens) (UniProt P24462)
Kind of assay: LTEA_HepaRG_CYP3A7: Life Technologies and Expression Analysis (LTEA) Assay for CYP3A7 using HepaRG (AID 2283492). In short, it runs like this:
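CYP3A7 transcript levels were read by TaqMan qRT-PCR on Fluidigm arrays after 48 h chemical exposure of human HepaRG cells, with housekeeping-gene normalisation. Eight half-log concentrations up to 100 uM in 0.5% DMSO were tested in duplicate.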

Read-out in a further assay: CYP3A5 (gene 1577)
Kind of assay: LTEA_HepaRG_CYP3A5: Life Technologies and Expression Analysis (LTEA) Assay for CYP3A5 using HepaRG (AID 2283493). In short, it runs like this:
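mRNA induction or loss of CYP3A5 assessed in HepaRG after 48 h dosing, 100 uM top concentration, duplicate wells; TaqMan qRT-PCR with ACTB, GAPDH, POLR2A normalization; 0.5% DMSO as negative control.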

Read-out in assay [13]: Cytochrome P450 4A22 (Homo sapiens) (UniProt Q5TCH4)
Kind of assay: LTEA_HepaRG_CYP4A22: Life Technologies and Expression Analysis (LTEA) Assay for Cytochrome P450 4A22 (CYP4A22) using HepaRG (AID 2283495). In short, it runs like this:
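HepaRG, 48 h post-plating -> serum-free induction medium; dosed 48 h, duplicate, 8 conc. (100 uM top, half-log), 0.5% DMSO. Readout: CYP4A22 mRNA by qRT-PCR, ACTB/GAPDH/POLR2A normalization; gain/loss fit relative to DMSO.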

Read-out in assay [14]: Cytochrome P450 7A1 (Homo sapiens) (UniProt P22680)
In words: LTEA_HepaRG_CYP7A1: Life Technologies and Expression Analysis (LTEA) Assay for Cytochrome P450 7A1 (CYP7A1) using HepaRG (AID 2283496). In short, it runs like this:
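Gene expression endpoint in human HepaRG liver cells treated for 48 h with test chemicals (up to 100 uM, 0.5% DMSO). Values come from bidirectional concentration-response fitting versus DMSO.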

Read-out in assay [15]: Glutathione S-transferase M3 (GSTM3), GSTM3 (gene 2947)
Kind of assay: LTEA_HepaRG_GSTM3: Life Technologies and Expression Analysis (LTEA) Assay for Glutathione S-transferase M3 (GSTM3) using HepaRG (AID 2283501). In short, it runs like this: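 qRT-PCR read-out of GSTM3 transcript, normalized to three housekeeping genes, from human HepaRG cells after 48 h chemical exposure. Eight-point half-log series, top 100 uM, 0.5% DMSO vehicle; gain or loss fitted relative to DMSO baseline.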

Read-out in assay [16]: Hypoxia-inducible factor 1-alpha (Homo sapiens) (UniProt Q16665)
In words: LTEA_HepaRG_HIF1A: Life Technologies and Expression Analysis (LTEA) Assay for Hypoxia-inducible factor 1 (HIF1A) Trancription factor using HepaRG (AID 2283503). The essentials:
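HepaRG, 48 h exposure, 8-pt half-log series from 100 uM, 0.5% DMSO vehicle, duplicates. Readout: HIF1A transcript by qRT-PCR (Fluidigm array), housekeeping-normalised. Bidirectional curve fit vs DMSO baseline.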

Read-out in assay [17]: Insulin Like Growth Factor 1 (IGF1), IGF1 (gene 3479)
In words: LTEA_HepaRG_IGF1: Life Technologies and Expression Analysis (LTEA) Assay for Insulin Like Growth Factor 1 (IGF1) using HepaRG (AID 2283506). In short, it runs like this: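 Using human HepaRG liver cells, IGF1 transcript induction or suppression is measured 48 h after dosing across eight concentrations capped at 100 uM. Values derive from bidirectional concentration-response fitting with DMSO as baseline.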

Each structure is given as a SMILES string. Activity calls are given as the source filed them. How the source made its calls: active means hit-call score of the fitted dose curve at least 0.9, where 1 is the maximum; inactive means score below 0.9.

Cytochrome P450 3A7 (Homo sapiens), sequence (P24462 whole entry, looked up): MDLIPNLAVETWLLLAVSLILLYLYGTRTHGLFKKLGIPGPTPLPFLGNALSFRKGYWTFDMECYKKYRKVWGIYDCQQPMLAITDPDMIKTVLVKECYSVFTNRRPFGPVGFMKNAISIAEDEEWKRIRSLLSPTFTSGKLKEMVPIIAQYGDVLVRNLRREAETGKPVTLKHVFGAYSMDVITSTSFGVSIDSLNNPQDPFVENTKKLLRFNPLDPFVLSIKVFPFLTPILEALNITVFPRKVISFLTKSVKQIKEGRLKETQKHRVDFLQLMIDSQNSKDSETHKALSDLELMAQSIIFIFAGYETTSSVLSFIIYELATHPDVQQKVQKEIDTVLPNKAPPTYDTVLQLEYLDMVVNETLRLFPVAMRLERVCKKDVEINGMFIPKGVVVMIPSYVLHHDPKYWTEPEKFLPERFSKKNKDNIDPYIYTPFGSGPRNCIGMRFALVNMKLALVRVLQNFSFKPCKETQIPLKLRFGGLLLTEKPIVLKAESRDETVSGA
Hypoxia-inducible factor 1-alpha (Homo sapiens), sequence (Q16665 whole entry, looked up): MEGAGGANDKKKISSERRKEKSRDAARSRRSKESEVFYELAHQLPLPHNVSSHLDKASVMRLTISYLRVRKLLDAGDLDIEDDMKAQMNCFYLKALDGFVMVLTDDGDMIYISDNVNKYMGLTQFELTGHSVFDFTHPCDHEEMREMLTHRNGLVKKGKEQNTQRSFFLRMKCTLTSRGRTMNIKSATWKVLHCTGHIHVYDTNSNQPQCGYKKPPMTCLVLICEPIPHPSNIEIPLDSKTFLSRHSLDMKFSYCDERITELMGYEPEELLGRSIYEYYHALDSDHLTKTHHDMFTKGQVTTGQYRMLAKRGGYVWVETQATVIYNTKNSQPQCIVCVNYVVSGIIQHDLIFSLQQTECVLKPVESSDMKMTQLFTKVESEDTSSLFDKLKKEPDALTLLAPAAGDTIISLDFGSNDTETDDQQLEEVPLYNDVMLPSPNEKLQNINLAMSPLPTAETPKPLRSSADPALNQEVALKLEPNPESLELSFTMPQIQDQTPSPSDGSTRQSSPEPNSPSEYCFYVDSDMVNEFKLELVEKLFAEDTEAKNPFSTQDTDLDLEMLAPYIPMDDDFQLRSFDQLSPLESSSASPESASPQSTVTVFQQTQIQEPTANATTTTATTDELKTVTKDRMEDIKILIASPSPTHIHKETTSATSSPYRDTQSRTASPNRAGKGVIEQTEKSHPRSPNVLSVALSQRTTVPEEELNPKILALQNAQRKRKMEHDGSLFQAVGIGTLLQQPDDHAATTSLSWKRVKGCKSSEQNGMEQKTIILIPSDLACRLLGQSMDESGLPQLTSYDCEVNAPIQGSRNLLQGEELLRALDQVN

In the case of `COC(=O)[C@H]1[C@H]2C[C@@H]3c4[nH]c5cc(OC)ccc5c4CCN3C[C@H]2C[C@@H](OC(=O)c2cc(OC)c(OC)c(OC)c2)[C@@H]1OC`, the AC50 in [1] is 64.2 µM (active); in [2], 8.38 µM (active); in [3] it was 60.1 µM (active); in assay [5] it was 24.6 µM (active); in assay [7], 42.2 µM (active); in assay [8] it was 57.8 µM (active). Moreover, the AC50 in assay [9] is 28.7 µM (active); in assay [10] it was 47.7 µM (active); in [11], 29.1 µM (active). Moreover, the outcome (in assay [4]; in [6]; with HGF (gene 3082)) was inactive.

As to `O=C(O)CN(CC(=O)O)CC(=O)O`, the result (in assay [1]; in assay [2]; in [12]; with CYP3A5 (gene 1577); in [13]; in assay [14]) was inactive. Moreover, the compound was classed as inactive in assay [3], in assay [4], in assay [5], in [15], in assay [7] and in [16]. For the same compound, the compound was called inactive (with HGF (gene 3082); in assay [17]; in assay [9]; in [10]; in assay [11]).

With `CCCCCCCCCCCCCCCCO`, the compound was classed as inactive (in assay [1]; in [12]; in the assay with CYP3A5 (gene 1577); in assay [13]; in [3]; in assay [4]). The result (in assay [5]; in assay [15]; in assay [7]; in assay [16]; in assay [8]; with HGF (gene 3082)) was inactive. In addition, the compound was called inactive in [17], in assay [9], in assay [10] and in [11]. The AC50 in [2] was 0.102 µM (active); in assay [14] it was 50 µM (active).

Regarding `CCc1nc(N)nc(N)c1-c1ccc(Cl)cc1`, the outcome (in [1]; in [2]; in [12]; with CYP3A5 (gene 1577); in assay [4]; in assay [7]) was inactive. The compound was classed as inactive in assay [9] and in assay [11]. The AC50 was 60.7 µM (active) in assay [13]; 2.6 µM (active) in assay [14]; 41.8 µM (active) in assay [3]; 78.1 µM (active) in [5]; 68.8 µM (active) in [8]; 50 µM (active) in the assay with HGF (gene 3082). For the same compound, the AC50 in assay [17] was 11.8 µM (active); in assay [10], 57.7 µM (active).
